Laboratory results as given in paper doi:10.1101/2024.03.05.583629.

target: pT7_6His-AlfaTag-ZIF268 (human, UniProt P18146 335-423); assay: PADIT-seq; settings: dsDNA, one strand shown

Row | Sequence | binding signal
1 | CTCGAGGATATCAAGATCTGGCCTCGGCCGCGGCCGCGGAACCTCTAGCTAGCCGACTCACTATAGGGATAATCGCCCTGAGCAAAGACC | 0.0714 ± 0.102 log2FC
2 | CTCGAGGATATCAAGATCTGGCCTCGGCAACCCACGCGGAACCTCTAGCTAGCCGACTCACTATAGGGATAATCGCCCTGAGCAAAGACC | 0.721 ± 0.102 log2FC
3 | CTCGAGGATATCAAGATCTGGCCTCGGCGCGGTGGCGGGAACCTCTAGCTAGCCGACTCACTATAGGGATAATCGCCCTGAGCAAAGACC | 0.175 ± 0.118 log2FC
